The text below walks through data of PubChem BioAssay (NCATS).

Inconclusive results are not listed. Activity calls are given as the source filed them. Calls follow the shape of the dose curve; as a rule, active = well fitted curve in the direction sought with a large enough effect; inconclusive = small, poorly fitted or top-dose-only effect, or another doubt; inactive = no such curve, though single readings can be large; an effect the other way counts as inactive or inconclusive.

The nature of assay [1]: qHTS of pediatric cancer cell lines to identify multiple opportunities for drug repurposing: Confirmatory screen for Rh41 cells (AID 1347123). Also: nearly all actives have a fitted effect of over 60% in size. Also: potency is read from the fitted curve at half-maximal effect. The note with it: Rh41 rhabdomyosarcoma cells, viability/cytotoxicity qHTS; series mostly up to 45.9 µM. The method, boiled down:
(§1)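 Viability after 48 h compound treatment at 37C, 500-1,000 cells/well, read as ATP luminescence with CellTiter-Glo. Primary screens used 11-point (MIPE, 0.78 nM-46 µM) or 8-point (NPC, 0.59 nM-46 µM) final concentrations; follow-up screens used 11-point dilutions.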
(qHTS replaces the single test concentration by a dilution series.)

Assay [2] can be described thus: qHTS of pediatric cancer cell lines to identify multiple opportunities for drug repurposing: Confirmatory screen for RD cells (AID 1347124).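 Also: cells exposed to compound for 48 h before viability readout; nearly all actives have a fitted effect of over 65% in size.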 Also: potency is read from the fitted curve at half-maximal effect. The note with it: RD rhabdomyosarcoma cell viability; series mostly up to 45.9 µM. The method, boiled down: as §1
Assay [3] in a line: qHTS of pediatric cancer cell lines to identify multiple opportunities for drug repurposing: Confirmatory screen for Rh18 cells (AID 1347125). Also: nearly all actives have a fitted effect of over 55% in size. Also: potency is read from the fitted curve at half-maximal effect. The note with it: Rh18 rhabdomyosarcoma cells, viability; series mostly up to 45.9 µM. The method, boiled down:
as §1

Assay [4] in a line: qHTS of pediatric cancer cell lines to identify multiple opportunities for drug repurposing: Confirmatory screen for Saos-2 cells (AID 1347127). Also: nearly all actives have a fitted effect of over 60% in size. Also: potency is read from the fitted curve at half-maximal effect. The note with it: Saos-2 osteosarcoma cell viability; series mostly up to 45.9 µM. The method, boiled down: as §1
Assay [5] in a line: qHTS of pediatric cancer cell lines to identify multiple opportunities for drug repurposing: Confirmatory screen for SK-N-SH cells (AID 1347129).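 Also: cells exposed to compound for 48 h before viability read; nearly all actives have a fitted effect of over 60% in size.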 Also: potency is read from the fitted curve at half-maximal effect. The note with it: SK-N-SH neuroblastoma cell viability; series mostly up to 46.1 µM. The method, boiled down:
as §1

Assay [6] concerns Zika virus NS2B-NS3 protease. Kind of assay: Primary screen GU AMC qHTS for Zika virus inhibitors (AID 1347154). Also: nearly all actives have a fitted effect of over 70% in size. The note with it: Zika NS2B-NS3 unlinked protease, AMC fluorogenic substrate; series mostly up to 54.1 µM. The method, boiled down:
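Unlinked Zika NS2B hydrophilic domain–NS3 protease complex at 25 nM in 10 mM Tris-HCl pH 8.0, 0.01% Tween 20, with an AMC peptide substrate. Fluorescence change (340/450 nm) over 15 min at room temperature, normalized to controls, fitted to 4-parameter Hill.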

In assay [7] the target is N-terminal Xaa-Pro-Lys N-methyltransferase 1 (Homo sapiens) (UniProt Q9BV86). Kind of assay: qHTS Assay for Inhibitors of N-terminal methyltransferase 1 (NTMT1): LOPAC validation of the NTMT1 SAHH-coupled ThioGlo3 Assay (AID 1347143).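 Also: SAH from peptide methylation measured as thiol fluorescence via SAHH coupling and ThioGlo3; potency is read from the fitted curve at half-maximal effect; nearly all actives have a fitted effect of over 70% in size.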 The note with it: recombinant NTMT1, SAHH-coupled ThioGlo3 fluorescence; series mostly up to 114 µM. The method, boiled down: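 Steps: dispense 125nM NTMT1; pin-transfer test compounds at several concentrations, with 1uM RCC1-6 peptide as control; incubate 1 min; start with reagent holding 100uM SAM, 10uM SAHH, 15uM ThioGlo3; read at 0 and 30 min.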

Assay [8] in a line: qHTS of pediatric cancer cell lines to identify multiple opportunities for drug repurposing: Confirmatory screen for Rh30 cells (AID 1347126). Also: nearly all actives have a fitted effect of over 55% in size. Also: potency is read from the fitted curve at half-maximal effect. The note with it: Rh30 rhabdomyosarcoma cell viability; series mostly up to 45.9 µM. The method, boiled down:
as §1

The subject of assay [9] is Zika virus NS2B-NS3 protease (linked construct). Nature of the assay: Confirmatory screen NINDS AMC qHTS for Zika virus inhibitors (AID 1347152).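 Also: AMC fluorescence gain from cleaved Bz-Nle-KRR-AMC substrate over 15 min; top concentration of the series differs between compounds; nearly all actives have a fitted effect of over 70% in size.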 The note with it: Purified linked NS2B-NS3, AMC substrate fluorescence; series mostly up to 56.6 µM. The method, boiled down:
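Enzyme (1 nM, linked construct) was preincubated with compound for 15 minutes at room temperature in 10 mM Tris-HCl pH 8.0 with 0.01% Tween 20. Bz-Nle-Lys-Arg-Arg-AMC was then added to 10 microM, and AMC fluorescence was recorded immediately and after 15 minutes.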

Assay [10] deals with Zika virus NS2B-NS3 protease (unlinked complex). Nature of the assay: Confirmatory screen GU AMC qHTS for Zika virus inhibitors (AID 1347153). Also: nearly all actives have a fitted effect of over 70% in size. The note with it: Recombinant NS2B-NS3 protease, AMC substrate fluorescence; series mostly up to 57.1 µM. The method, boiled down: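 Fluorescence change (ex 340/em 450 nm) over 15 min, ~20% substrate conversion, normalized to no-inhibitor and no-enzyme controls, then Hill-fitted. Unlinked protease at 25 nM; AMC peptide 10 µM.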

Assay [11] in a line: Vero cells viability qHTS for Zika virus inhibitors (AID 1347167). The note with it: cytotoxicity counter-screen (Zika); series mostly up to 45.9 µM. The method, boiled down: (§2)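 qHTS titration; 24-48 h compound exposure, 37 degrees C/5% CO2; DMEM, 4% FBS; CellTiter Glo ATP luminescence.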
Assay [12] in a line: HepG2 cells viability qHTS for Zika virus inhibitors (AID 1347168). The note with it: Zika counter-screen; series mostly up to 45.9 µM. The method, boiled down:
as §2

The target of another assay is Furin (Homo sapiens) (UniProt P09958). Kind of assay: Furin counterscreen qHTS for Zika virus inhibitors (AID 1347149). The note with it: furin enzymatic counterscreen, fluorogenic substrate; series mostly up to 57.5 µM. The method, boiled down:
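Counterscreen measures cleavage of 2 microM BOC-RVRR-AMC, below its ~15 microM Km, by 5 nM full-length human furin at pH 7.0 after a 15-min compound preincubation. Inhibition derives from the 15-min fluorescence increase at 37C.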

The test system of assay [13] is Zika virus NS2B-NS3 protease (unlinked complex). Nature of the assay: Primary screen GU Rhodamine qHTS for Zika virus inhibitors: Unlinked NS2B-NS3 protease assay (AID 1347159). Also: nearly all actives have a fitted effect of over 60% in size. The note with it: Recombinant ZIKV NS2B-NS3 protease, Rhodamine110 substrate fluorescence; series mostly up to 107 µM. The method, boiled down:
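Enzyme 25 nM in Tris-HCl pH 8.0 + 0.01% Tween 20; compounds up to 114 microM, 15 min RT dark; + Rhod110 substrate 1.5 microM; read t0 and 15 min; delta fluorescence → % inhibition → 4-parameter Hill fit.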

Assay [14] concerns the target Lysine-specific demethylase 5B (Homo sapiens) (UniProt Q9UGL1). Nature of the assay: Optimization screen for KDM5B Histone Demethylases FDH coupled qHTS against the LOPAC library (AID 1347166). The note with it: KDM5B demethylation, FDH-coupled NADH fluorescence (FDH is formaldehyde dehydrogenase); series mostly up to 57.5 µM. The method, boiled down: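 KDM5BDeltaAP (200nM final) in 50mM HEPES pH 7.5, 0.01% Tween-20 was preincubated with compound for 10 min at room temperature. A substrate mix of 12.5uM H3K4Me3, 25uM a-ketoglutarate, ascorbate, Fe2+, NAD+ and formaldehyde dehydrogenase was then added. NADH fluorescence (340/450 nm) was read initially and after 30 min.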

N-terminal Xaa-Pro-Lys N-methyltransferase 1 (Homo sapiens), sequence (Q9BV86 whole entry, looked up): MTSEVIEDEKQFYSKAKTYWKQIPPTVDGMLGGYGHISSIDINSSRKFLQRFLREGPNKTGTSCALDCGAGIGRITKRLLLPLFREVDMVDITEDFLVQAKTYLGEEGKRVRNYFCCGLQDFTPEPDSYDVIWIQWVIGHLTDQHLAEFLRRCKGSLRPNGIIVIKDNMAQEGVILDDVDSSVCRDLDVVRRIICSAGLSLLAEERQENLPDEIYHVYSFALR
Furin (Homo sapiens), sequence (P09958 whole entry, looked up): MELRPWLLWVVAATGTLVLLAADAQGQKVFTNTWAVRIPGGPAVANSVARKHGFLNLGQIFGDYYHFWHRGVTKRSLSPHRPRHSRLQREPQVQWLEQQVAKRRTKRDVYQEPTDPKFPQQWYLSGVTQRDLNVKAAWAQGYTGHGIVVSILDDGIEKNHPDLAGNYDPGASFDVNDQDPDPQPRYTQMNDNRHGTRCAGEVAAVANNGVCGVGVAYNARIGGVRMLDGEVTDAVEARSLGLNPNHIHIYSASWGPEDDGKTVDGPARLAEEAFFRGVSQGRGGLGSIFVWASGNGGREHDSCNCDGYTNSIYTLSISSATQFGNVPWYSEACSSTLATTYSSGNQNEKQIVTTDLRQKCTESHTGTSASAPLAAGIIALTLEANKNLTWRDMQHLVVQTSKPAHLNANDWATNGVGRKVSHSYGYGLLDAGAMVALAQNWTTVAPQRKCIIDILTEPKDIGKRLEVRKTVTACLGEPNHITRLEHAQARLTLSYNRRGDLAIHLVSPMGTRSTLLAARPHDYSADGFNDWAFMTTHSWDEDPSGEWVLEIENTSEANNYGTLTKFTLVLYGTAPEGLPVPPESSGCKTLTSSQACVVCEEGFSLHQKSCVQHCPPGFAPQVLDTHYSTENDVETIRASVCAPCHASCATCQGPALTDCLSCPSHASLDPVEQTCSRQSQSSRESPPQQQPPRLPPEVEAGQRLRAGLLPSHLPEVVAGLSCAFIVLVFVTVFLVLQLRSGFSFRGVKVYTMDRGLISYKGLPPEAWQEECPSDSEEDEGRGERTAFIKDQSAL
Lysine-specific demethylase 5B (Homo sapiens), sequence (Q9UGL1 whole entry, looked up): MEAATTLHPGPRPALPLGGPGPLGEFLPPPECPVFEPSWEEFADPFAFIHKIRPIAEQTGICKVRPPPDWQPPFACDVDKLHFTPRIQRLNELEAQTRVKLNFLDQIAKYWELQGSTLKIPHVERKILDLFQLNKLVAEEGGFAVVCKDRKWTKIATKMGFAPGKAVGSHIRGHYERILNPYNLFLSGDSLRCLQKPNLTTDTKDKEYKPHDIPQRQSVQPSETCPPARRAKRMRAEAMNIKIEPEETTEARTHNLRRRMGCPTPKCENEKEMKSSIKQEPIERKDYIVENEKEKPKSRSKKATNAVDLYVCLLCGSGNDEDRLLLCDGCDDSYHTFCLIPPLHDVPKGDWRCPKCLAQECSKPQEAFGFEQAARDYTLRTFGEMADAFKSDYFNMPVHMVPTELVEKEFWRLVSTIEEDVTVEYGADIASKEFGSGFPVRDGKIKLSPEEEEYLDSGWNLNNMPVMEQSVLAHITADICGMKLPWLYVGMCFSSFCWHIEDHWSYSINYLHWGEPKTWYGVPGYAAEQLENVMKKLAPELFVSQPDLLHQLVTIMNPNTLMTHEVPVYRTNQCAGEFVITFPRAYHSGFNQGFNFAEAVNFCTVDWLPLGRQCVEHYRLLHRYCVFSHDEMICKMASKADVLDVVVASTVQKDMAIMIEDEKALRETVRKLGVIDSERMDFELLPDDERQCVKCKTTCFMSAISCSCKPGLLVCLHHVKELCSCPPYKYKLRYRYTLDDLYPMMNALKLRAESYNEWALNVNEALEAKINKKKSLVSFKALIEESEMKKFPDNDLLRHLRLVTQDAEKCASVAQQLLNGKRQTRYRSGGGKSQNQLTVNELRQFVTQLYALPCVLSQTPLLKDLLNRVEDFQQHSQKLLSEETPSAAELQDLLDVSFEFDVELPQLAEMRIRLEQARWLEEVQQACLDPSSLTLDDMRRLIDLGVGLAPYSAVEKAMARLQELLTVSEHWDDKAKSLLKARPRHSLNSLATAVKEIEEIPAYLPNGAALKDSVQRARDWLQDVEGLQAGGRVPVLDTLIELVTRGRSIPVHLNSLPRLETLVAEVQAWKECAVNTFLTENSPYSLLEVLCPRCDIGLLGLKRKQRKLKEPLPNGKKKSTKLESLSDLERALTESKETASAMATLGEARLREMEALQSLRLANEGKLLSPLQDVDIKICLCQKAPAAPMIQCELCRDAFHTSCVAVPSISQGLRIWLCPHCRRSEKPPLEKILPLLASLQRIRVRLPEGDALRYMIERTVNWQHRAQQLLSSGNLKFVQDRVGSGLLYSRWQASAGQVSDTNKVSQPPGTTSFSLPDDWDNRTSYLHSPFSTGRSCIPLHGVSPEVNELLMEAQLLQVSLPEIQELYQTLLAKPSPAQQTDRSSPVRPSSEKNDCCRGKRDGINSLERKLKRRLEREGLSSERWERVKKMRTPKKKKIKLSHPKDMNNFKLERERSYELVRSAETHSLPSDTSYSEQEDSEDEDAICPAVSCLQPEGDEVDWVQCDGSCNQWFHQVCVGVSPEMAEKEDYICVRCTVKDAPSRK

Take `C[C@]12CCC(=O)C=C1CC[C@@H]1[C@H]2[C@@H](O)C[C@@]2(C)[C@H]1CC[C@]2(O)C(=O)CO`: the Potency entry in assay [1], in assay [2], in [3], in [4], in [5] and in assay [6] was “inactive” throughout.
With `Oc1ccc2ccccc2c1SSc1c(O)ccc2ccccc12`, in assay [7], the Potency was 35.5 µM (active).
With `CCN(CC)C(=S)SSC(=S)N(CC)CC`, the Potency in assay [1] was 0.261 µM (active); in assay [2], 4.65 µM (active); in assay [4], 16.5 µM (active); in [7] it was 4.47 µM (active). For the same compound, the Potency entry in assay [8], in assay [5] and in assay [6] was “inactive” in each case.
As for `Oc1ccc(-c2nc(-c3ccc(F)cc3)c(-c3ccncc3)[nH]2)cc1`, the Potency in assay [1] is 1.47 µM (active); in assay [3] it was 23.3 µM (active); in assay [8], 14.7 µM (active); in [5], 5.26 µM (active); in assay [7] it was 79.4 µM (active). In addition, the Potency result in assay [2], in assay [9], in [10], in assay [6], in assay [11] and in [12] was “inactive” throughout.
Regarding `O=C(NCC1CCCCN1)c1cc(OCC(F)(F)F)ccc1OCC(F)(F)F` (configuration not stated), the Potency result in assay [1], in [2], in assay [3], in assay [4], in assay [5] and in assay [6] was “inactive” each time.
For `CCCCc1ccc2nc(NC(=O)OC)[nH]c2c1`, the Potency in [1] was 0.131 µM (active); in [2], 0.369 µM (active); in assay [3], 8.27 µM (active); in [8], 9.27 µM (active); in [4], 0.233 µM (active). The Potency result in [6] was “inactive”.
Consider `CCOc1cc(CC(=O)N[C@@H](CC(C)C)c2ccccc2N2CCCCC2)ccc1C(=O)O`, for which the Potency result in [1], in assay [2], in [3], in [8], in [4] and in assay [5] was “inactive” each time. For the same compound, the Potency result in assay [6] was “inactive”.
On to `CCc1nc(N)nc(N)c1-c1ccc(Cl)cc1`, for which the figures for the Potency in assay [1] and in assay [2] were 10.4 µM (active) and 9.27 µM (active), respectively. For the same compound, the Potency result (in assay [5]; with Furin (Homo sapiens); in assay [9]; in assay [10]; in assay [6]; in assay [11]) was “inactive” throughout.
Take `Cc1ccc(NC(=O)c2ccc(CN3CCN(C)CC3)cc2)cc1Nc1nccc(-c2cccnc2)n1`: the Potency entry in assay [1], in [2], in [3], in assay [8], in [4] and in assay [5] was “inactive” each time. Besides, the Potency entry in [6] and in assay [13] was “inactive” throughout.
`Nc1ccn([C@@H]2O[C@H](CO)[C@@H](O)C2O)c(=O)n1` (some centres not stated): the Potency entry in assay [1], in [2], in assay [8], in assay [4], in [5] and in assay [6] was “inactive” throughout. For the same compound, the compound was classed as inactive in [14].
